The whole screen tested about 360,000 compounds, of which about 16,000 (4.4%) were called active. Roughly 9% stayed inconclusive and do not appear here. The entries come from a sample that favours actives as a whole. Values without a mark were called inactive. Calls come from the whole dose curve; as a rule, active = well fitted inhibition curve with a large enough effect; inconclusive = small, poorly fitted or top-dose-only effect; inactive = no such curve, though single readings can be large or run the other way.
What follows are compounds tested against Bromodomain adjacent to zinc finger domain protein 2B (Homo sapiens) (UniProt Q9UIF8) (assay: qHTS Assay for Inhibitors of BAZ2B). Settings: AlphaScreen BAZ2B-H3K14Ac peptide displacement; series mostly up to 114 µM; activity change, negative = inhibition: at the top concentration.
Bromodomain adjacent to zinc finger domain protein 2B (Homo sapiens), sequence (Q9UIF8 whole entry, looked up, the tested form may be a part): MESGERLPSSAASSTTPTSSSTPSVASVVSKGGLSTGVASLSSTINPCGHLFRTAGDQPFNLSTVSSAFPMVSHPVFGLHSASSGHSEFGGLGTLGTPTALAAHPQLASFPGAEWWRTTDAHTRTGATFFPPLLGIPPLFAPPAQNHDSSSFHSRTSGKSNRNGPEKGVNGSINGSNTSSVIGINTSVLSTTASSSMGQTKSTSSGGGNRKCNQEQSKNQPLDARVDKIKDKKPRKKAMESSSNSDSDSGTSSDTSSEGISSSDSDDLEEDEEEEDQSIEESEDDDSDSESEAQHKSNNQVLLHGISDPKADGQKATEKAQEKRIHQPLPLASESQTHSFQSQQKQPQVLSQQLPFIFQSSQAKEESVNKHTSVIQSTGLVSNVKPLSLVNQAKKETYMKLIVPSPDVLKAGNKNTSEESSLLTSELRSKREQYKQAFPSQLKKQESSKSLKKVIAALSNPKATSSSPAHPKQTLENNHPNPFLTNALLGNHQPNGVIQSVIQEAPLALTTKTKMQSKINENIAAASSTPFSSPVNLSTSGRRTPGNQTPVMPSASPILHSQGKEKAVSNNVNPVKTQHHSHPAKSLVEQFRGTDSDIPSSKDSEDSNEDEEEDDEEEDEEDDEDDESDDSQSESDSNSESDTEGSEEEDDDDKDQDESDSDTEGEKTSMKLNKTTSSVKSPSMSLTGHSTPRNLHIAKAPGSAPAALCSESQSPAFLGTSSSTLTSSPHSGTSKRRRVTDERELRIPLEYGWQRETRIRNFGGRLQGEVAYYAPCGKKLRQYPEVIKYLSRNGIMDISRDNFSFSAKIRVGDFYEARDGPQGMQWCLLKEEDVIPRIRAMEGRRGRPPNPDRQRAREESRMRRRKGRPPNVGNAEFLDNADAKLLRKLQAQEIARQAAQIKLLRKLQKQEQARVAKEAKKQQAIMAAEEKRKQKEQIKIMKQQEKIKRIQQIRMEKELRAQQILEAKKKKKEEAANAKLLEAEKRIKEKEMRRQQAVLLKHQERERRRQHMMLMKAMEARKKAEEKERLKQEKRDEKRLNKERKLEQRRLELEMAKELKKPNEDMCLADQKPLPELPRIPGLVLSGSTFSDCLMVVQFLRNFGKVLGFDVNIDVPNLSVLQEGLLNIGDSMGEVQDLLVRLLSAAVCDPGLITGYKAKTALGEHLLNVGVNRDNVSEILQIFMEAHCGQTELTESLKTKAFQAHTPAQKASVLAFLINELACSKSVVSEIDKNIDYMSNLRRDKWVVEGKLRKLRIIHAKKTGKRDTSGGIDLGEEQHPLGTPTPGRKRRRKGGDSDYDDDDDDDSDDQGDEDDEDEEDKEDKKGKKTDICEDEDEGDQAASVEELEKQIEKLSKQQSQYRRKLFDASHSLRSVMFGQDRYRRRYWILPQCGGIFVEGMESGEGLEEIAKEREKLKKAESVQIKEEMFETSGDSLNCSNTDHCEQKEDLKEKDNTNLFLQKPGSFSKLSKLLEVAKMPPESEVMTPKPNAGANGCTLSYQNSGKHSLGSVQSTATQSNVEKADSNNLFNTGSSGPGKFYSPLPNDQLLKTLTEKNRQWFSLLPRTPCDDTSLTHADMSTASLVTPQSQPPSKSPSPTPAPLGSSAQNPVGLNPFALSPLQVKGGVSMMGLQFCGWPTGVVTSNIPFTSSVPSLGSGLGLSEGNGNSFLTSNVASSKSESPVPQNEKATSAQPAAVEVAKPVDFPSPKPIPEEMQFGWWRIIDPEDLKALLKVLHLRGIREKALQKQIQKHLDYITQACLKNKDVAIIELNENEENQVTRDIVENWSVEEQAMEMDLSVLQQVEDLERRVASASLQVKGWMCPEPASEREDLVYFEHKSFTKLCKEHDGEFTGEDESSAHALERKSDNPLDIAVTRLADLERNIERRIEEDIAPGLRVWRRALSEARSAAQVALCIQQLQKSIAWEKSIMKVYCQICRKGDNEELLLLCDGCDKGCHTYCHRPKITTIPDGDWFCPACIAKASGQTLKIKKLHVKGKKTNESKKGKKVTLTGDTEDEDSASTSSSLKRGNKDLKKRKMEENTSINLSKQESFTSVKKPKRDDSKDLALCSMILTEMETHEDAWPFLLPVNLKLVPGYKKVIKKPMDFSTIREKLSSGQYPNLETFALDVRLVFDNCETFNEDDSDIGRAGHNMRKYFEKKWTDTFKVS
In short: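 Multi-concentration screen (max 110 uM) measuring displacement of acetylated histone H3 peptide from BAZ2B by AlphaScreen, using 50 nM protein, 50 nM peptide and 10 ug/mL streptavidin donor plus Ni-chelate acceptor beads.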
% is set by controls: 0 for no effect and ±100 for the full control effect; potency is the fitted concentration of half-maximal effect.
Note: nearly all actives have a fitted effect of over 60% in size.

In order of rising “activity change, negative = inhibition” value:
1. Cc1ccc(S(=O)(=O)c2nc(NCCCn3ccnc3)sc2Cl)cc1  -51.5%
2. O=C(CSc1ncc(-c2ccccc2)[nH]1)Nc1ccc(F)cc1F  -39%
3. O=S(=O)(NCCc1nnc2ccc(SCc3ccc(Cl)cc3Cl)nn12)c1ccccc1  -33.8%
4. COc1ccc(Nc2ncc(F)c(N3CCOCC3)n2)cc1  -27%
5. CC(=O)c1cc(C#N)c(SCC(=O)C(C)(C)C)nc1C  -24.6%
6. O=C(O)c1cccc(NC(=S)N/N=C/c2c[nH]c3ccccc23)c1  -21.7%
7. COc1ccc(S(=O)(=O)c2c(Nc3cccc(Cl)c3)sc(C(=O)c3ccccc3)c2N)cc1  -20.4%
8. O=S(=O)(c1ccc2nc(NCc3ccccc3Cl)ccc2c1)N1CCCCC1  -19.2%
9. COc1cc(C(=O)N2CCN(c3ccc(Nc4ccc(C)cc4)nn3)CC2)cc(OC)c1OC  -18.6%
10. CCN(CC)C(=O)CSc1nc2cc3c(cc2c(=O)n1CCCC(=O)NCc1ccc2c(c1)OCO2)OCO3  -18.3%
11. COc1ccc(-c2cn3ccc(C)cc3n2)cc1  -17%
12. CC(=O)c1cc(C#N)c(SCC(=O)Nc2nccs2)nc1C  -15.2%
13. Cc1cc2ccccc2n1CCNC(=O)c1ccc(F)cc1  -14.6%
14. COC(=O)CN1C(=O)CSc2ccc(S(=O)(=O)Nc3cc(C)ccc3C)cc21  -14.5%
15. Cc1cc2n(n1)C(c1cc(C(C)(C)C)c(O)cc1O)Nc1ccccc1-2 (stereo not drawn)  -14.5%
16. CCCn1c2ccccc2c2cnn(CC(=O)NCC3CCN(Cc4ccc(C)cc4)CC3)c(=O)c21  -14.3%
17. Cc1ccc(Nc2nc(N3CCOCC3)nc(N3CCOCC3)n2)cc1Cl  -13.2%
18. CCOc1ccccc1NC(=O)Cn1nnc(C(=O)NCc2cccs2)c1N  -12.9%
19. CCC(=O)N1CCc2cc(Br)cc(S(=O)(=O)NCc3ccc(Cl)cc3)c21  -12.3%
20. Cc1ccc(C)c(N2C(=O)N(Cc3c(F)cccc3Cl)c3ccccc3S2(=O)=O)c1  -12.1%
21. CCCCNC(=O)C1CCCN(c2nnc(C)c3c(C)n(-c4ccc(Cl)cc4)nc23)C1 (stereo not drawn)  -11.8%
22. CC(=O)NCCC(=O)Nc1cc(S(=O)(=O)N2CCOCC2)ccc1N1CCOCC1  -10.5%
23. O=C(NCCc1ccccc1)c1ccc2c(c1)N(Cc1ccccc1)C(=O)c1ccccc1S2(=O)=O  -9.92%
24. CCC(=O)N1c2ccccc2CC1C(=O)N1CCN(c2ccccc2F)CC1 (stereo not drawn)  -9.61%
25. CCOc1ccc(S(=O)(=O)NCCCn2ccnc2)cc1NC(C)=O  -8.46%
26. CSc1nc(-c2ccccc2Cl)nc2c1Cc1c(CO)cnc(C)c1O2  -8.33%
27. CCOc1ccc(N(CC)S(=O)(=O)N2CCCC(C(=O)NCc3ccc(Cl)cc3)C2)cc1 (stereo not drawn)  -7.7%
28. CCCCc1nnc(NC(=O)CSc2nc(C)cc(=O)[nH]2)s1  -6.69%
29. COc1cc(OC)cc(C(=O)Nc2cc3nn(-c4ccccc4)nc3cc2Cl)c1  -6.64%
30. N#C/C(=C/c1cccc([N+](=O)[O-])c1)c1nnc2n1CCCCC2  -6.09%
31. Cc1ccc(S(=O)(=O)N2[C@@H](c3ccccc3F)C(C(=O)O)=CC[C@H]2c2ccc(Cl)cc2)cc1  -5.93%
32. COc1ccc(S(=O)(=O)n2nc(C)c(S(=O)(=O)N3CCCCCC3)c2C)cc1  -5.25%
33. COc1ccccc1CNC(=O)c1ccc(CS(=O)(=O)c2ccccc2)o1  -5.07%
34. Brc1ccc(OCCn2ccnc2)cc1  -4.22%
35. Cc1nnc(N2CCC(C(=O)Nc3ccc(F)cc3)CC2)c2nn(-c3ccc(Cl)cc3)c(C)c12  -3.82%
36. COc1ccc(Cl)cc1S(=O)(=O)N1CCC(c2ccncc2)CC1  -3.34%
37. COc1ccc2[nH]cc(CCN3C(=O)c4ccc(C(=O)O)cc4C3=O)c2c1  -3.1%
38. O=C(c1ccc(S(=O)(=O)N2CCOCC2)cc1)N1CCN(c2ccccc2)CC1  -2.71%
39. O=C(COC(=O)c1ccccc1F)Nc1cc(S(=O)(=O)N2CCOCC2)ccc1N1CCCC1  -2.68%
40. COc1ccc(Cl)cc1NC(=O)C(C)Sc1nc2c(c(=O)[nH]1)CCCC2 (stereo not drawn)  -2.65%
41. COc1ccc(NC(=O)c2sc(N)nc2-c2ccccc2)cc1  -2.58%
42. COc1ccc(CNc2nc(-c3ccccc3)nn2C(=O)c2ccccc2OC)cc1  -2.25%
43. Cc1cc(C)c2oc(C(=O)Nc3c(C(=O)Nc4ccccc4)oc4ccccc34)cc(=O)c2c1  -1.94%
44. CCOC(=O)Cc1csc(NC(=O)CSc2ccc(Br)cc2)n1  -1.86%
45. CCN(C(=O)Cn1cnc2sc(C)c(S(=O)(=O)N3CCN(c4ncccn4)CC3)c2c1=O)c1ccccc1F  -1.72%
46. Cc1ccc2onc(CC(=O)N3CCN(c4ccc(Cl)cc4)CC3)c2c1  -1.17%
47. COC(=O)CN1C(=O)C(O)=C(C(C)=O)C1c1ccc([N+](=O)[O-])cc1 (stereo not drawn)  -0.86%
48. CCCNC(=O)c1ccc2c(c1)ncn2-c1ccc(C)cc1C  -0.425%
49. CSc1nc(=O)c2c(n1C)NC(=O)CC2c1ccccc1OC(C)C (stereo not drawn)  0.682%
50. CCCCCn1c(CCNC(=O)c2ccc(F)cc2)nc2ccccc21  0.99%
51. Cn1c(SCC(=O)N2CCCc3ccccc32)ncc(C(=O)Nc2ccc(F)cc2)c1=O  1.92%
52. Cc1ccc2oc(=O)c3cnn(CC(=O)N4CCN(c5cccc(Cl)c5)CC4)c3c2c1  2.22%
53. Cc1cccc(-c2nnc(SCC(=O)N3CCCc4ccccc43)o2)c1  2.41%
54. Cc1ccc(NC(=O)c2oc3ccc(S(=O)(=O)N4CCCCC4)cc3c2C)cc1Cl  2.57%
55. Cc1nn(Cc2ccc(F)cc2)c(C)c1NC(=O)c1cc(CC(C)C)on1  2.89%
56. COc1cccc(-c2nnc(SCC(=O)N3CCC(C)CC3)o2)c1  2.96%
57. Cc1ccc(-n2ccc(=O)c(C(=O)O)n2)cc1  3.19%
58. C#CCOCCOCCOCCNc1nc(N2CCN(C(=O)[C@H](CCCCN)n3cc(CCC(=O)O)nn3)CC2)nc(N2CCN(C(=O)[C@H](CCCCN)n3cc(CC(C)O)nn3)CC2)n1 (stereo partly drawn)  3.58%
59. O=C(CSc1nc2nccnc2c(=O)n1CCc1c[nH]c2ccccc12)Nc1ccccc1F  3.9%
60. CCc1ccc(N2C(=O)CN(S(=O)(=O)CC)CC2(C)C(=O)NC2CCCCC2)cc1 (stereo not drawn)  3.92%
61. CCC(=O)N1CCc2cc(CNS(=O)(=O)c3ccc(Br)s3)ccc21  4%
62. Cc1ccc(S(=O)(=O)NCC(=O)N2CCN(c3ccccn3)CC2)cc1  4.28%
63. CCOC(=O)c1ccc(NC(=O)Cc2cccs2)cc1  4.75%
64. Cc1cccc(N(C)C(=O)CS(=O)(=O)c2cccc3nsnc23)c1  5.25%
65. COc1ccc(C(=O)Nc2nonc2-c2ccc(OC)c(OC)c2)cc1Cl  5.28%
66. O=C(NCCCn1ccnc1)c1ccccc1F  5.41%
67. COc1ccccc1CNC(=O)Cn1nc(C)c2nn(-c3ccc(Cl)cc3)c(C)c2c1=O  5.44%
68. O=C(N/N=C/c1c[nH]c2ccccc12)c1ccccc1O  6.98%
69. O=C(NCc1ccc(F)cc1)c1ccc2nc(N3CCCCC3)sc2c1  9.7%
70. CCOCCCn1c(SCC(=O)Nc2ccc(CC)cc2)nc2ccccc2c1=O  11.4%
71. Nc1ccc(-c2nnc(-c3ccccc3)o2)cc1  17%
72. Cc1ccc2cccc(NC(=O)c3cccc4ccccc34)c2n1  31.4%
73. CCc1ccc(CN(Cc2ccco2)C(=O)COc2ccc(Cl)c(C)c2)cc1  40.4%
74. CN1OC(COC(=O)c2ccc(Cl)cc2)CC1c1ccccc1 (stereo not drawn)  58.4%
75. COC(=O)c1c(NC(=O)C(C)Oc2ccc(Cl)c(C)c2)sc(C)c1C (stereo not drawn)  59.2%
76. Cc1ccc(CSc2nc3ccsc3c(=O)n2CCC(C)C)cc1  78.6%
77. COc1ccc(CNc2nc(-c3ccc(Cl)cc3)cc(C(F)(F)F)n2)cc1  146%

For `COc1ccc(C2C(C(C)=O)=C(O)C(=O)N2CCc2c[nH]c3ccccc23)cc1` (stereo not drawn), the Potency was 56.2 µM (active).
In the case of `CC(=O)c1cc(C#N)c(N2CCCCC2)nc1C`, the Potency is reported as 56.2 µM (active).
For `CCOC(=O)Cc1csc(NC(=O)CSc2nc(C)cc(=O)[nH]2)n1`, the Potency was 50.1 µM (active).
For `CSC(=S)N/N=C/c1c[nH]c2ccccc12`, the Potency was 35.5 µM (active).
For `C#CCOCCOCCOCCNc1nc(N2CCN(C(=O)[C@H](CCC(=O)O)n3cc(C(N)CO)nn3)CC2)nc(N2CCN(C(=O)[C@H](CCCCN)n3cc(C(N)[C@H](C)CC)nn3)CC2)n1` (stereo partly drawn), the Potency was 14.1 µM (active).
In the case of `C#CCOCCOCCOCCNc1nc(N2CCN(C(=O)[C@H](CCC(=O)O)n3cc(C(N)CO)nn3)CC2)nc(N2CCN(C(=O)[C@H](CCCCN)n3cc(C(N)CC(C)C)nn3)CC2)n1` (stereo partly drawn), the Potency is reported as 44.7 µM (active).
In the case of `Cc1ccn2cc(-c3nonc3C)cc2c1`, the Potency is reported as 56.2 µM (active).
With `Clc1c(OCCCn2ccnc2)ccc2ccccc12` the Potency was 39.8 µM (active).
For `C=CCc1cc(C)ccc1OCCCn1ccnc1`, the Potency was 31.6 µM (active).
With `N#C/C(=C(\O)CCl)c1nnc2n1CCCCC2` the Potency was 79.4 µM (active).
`O=C(CNCc1ccco1)Nc1cc(S(=O)(=O)N2CCOCC2)ccc1N1CCCC1` was tested, and the Potency was 50.1 µM (active).
`O=C(c1ccc(CS(=O)(=O)c2ccccc2)o1)N1CCN(c2ccccc2)CC1` was tested, and the Potency was 56.2 µM (active).
`COc1ccc(N2CCN(C3CCCCC3NS(=O)(=O)c3ccccc3)CC2)cc1` (stereo not drawn) was tested, and the Potency was 17.8 µM (active).
`Cc1ccccc1S(=O)(=O)N1[C@@H](c2cccc(Cl)c2)C(C(=O)O)=CC[C@H]1c1ccc(Cl)cc1` was tested, and the Potency was 79.4 µM (active).
In the case of `CCOc1ccc(Nc2nc(Cl)nc(N3CCN(c4ccc(OC)cc4)CC3)n2)cc1`, the Potency is reported as 8.91 µM (active).
For `CCOc1ccccc1NC(=O)Cc1cccs1`, the Potency was 50.1 µM (active).
With `Nc1ccc(-c2sc(N)nc2-c2ccccc2)cc1` the Potency was 50.1 µM (active).
With `Cc1ccc(N2CCN(c3ccc(C)cc3)C2c2ccccn2)cc1` the Potency was 50.1 µM (active).

In order of falling “activity change, negative = inhibition” value:
1. Cc1cccc(C(CC(=O)NCC2(c3ccccc3)CCCC2)c2ccccc2)c1O (stereo not drawn)  3.1% [at 57.1 µM]
2. CCN1CCN(C2CCCCC2NS(=O)(=O)c2ccc(Cl)cc2)CC1 (stereo not drawn)  -4.4% [at 57.1 µM]
3. O=S(=O)(NC1CCCCC1N1CCN(c2ccccc2F)CC1)c1ccccc1 (stereo not drawn)  -10.1% [at 57.1 µM]
